Common to all, as to test: DAPPL (digital affinity profiling via proximity ligation, sequencing); 10 mM Tris-HCl pH 7.5, 50 mM NaCl, 1 mM DTT, 4% glycerol, room temperature, 30 min; GST-TFs on glutathione beads, 16-mer random dsDNA library, 0.1% formaldehyde crosslink after washing; high values mean tight binding
One assay concerns the target T1, FLI1 (Homo sapiens, UniProt Q01543 1-452).
T1 sequence: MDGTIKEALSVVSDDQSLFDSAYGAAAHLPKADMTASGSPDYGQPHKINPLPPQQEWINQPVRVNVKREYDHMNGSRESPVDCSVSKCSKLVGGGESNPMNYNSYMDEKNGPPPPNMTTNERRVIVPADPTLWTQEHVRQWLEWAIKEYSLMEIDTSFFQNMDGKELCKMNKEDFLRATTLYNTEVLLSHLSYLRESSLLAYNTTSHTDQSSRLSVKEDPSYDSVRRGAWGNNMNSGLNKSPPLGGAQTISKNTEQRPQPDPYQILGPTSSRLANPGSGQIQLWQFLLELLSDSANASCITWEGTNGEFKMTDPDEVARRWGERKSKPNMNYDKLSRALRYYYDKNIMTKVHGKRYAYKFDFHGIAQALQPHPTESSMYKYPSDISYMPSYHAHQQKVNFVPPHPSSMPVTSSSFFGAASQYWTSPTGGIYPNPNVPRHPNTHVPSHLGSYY
The note with it: protein: recombinant; tags: N-terminal GST; dsDNA, one strand shown. The essentials:
(§1)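 Yeast served to express human transcription factors as GST fusions, which were then captured on glutathione beads and labelled with DNA barcodes. Pooled with a tag-only sample, they were incubated with 200 nmole of a 16-mer random double-stranded DNA library for 30 min at room temperature in Tris/NaCl/DTT/glycerol buffer, washed, crosslinked with 0.1% formaldehyde, ligated by proximity, amplified by PCR and sequenced. Dividing each hexamer's read frequency for a factor by its frequency for the tag-only sample gives the binding signal.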

For another assay, the target named is T2, ELK1 (Homo sapiens, UniProt P19419 1-428).
T2 sequence: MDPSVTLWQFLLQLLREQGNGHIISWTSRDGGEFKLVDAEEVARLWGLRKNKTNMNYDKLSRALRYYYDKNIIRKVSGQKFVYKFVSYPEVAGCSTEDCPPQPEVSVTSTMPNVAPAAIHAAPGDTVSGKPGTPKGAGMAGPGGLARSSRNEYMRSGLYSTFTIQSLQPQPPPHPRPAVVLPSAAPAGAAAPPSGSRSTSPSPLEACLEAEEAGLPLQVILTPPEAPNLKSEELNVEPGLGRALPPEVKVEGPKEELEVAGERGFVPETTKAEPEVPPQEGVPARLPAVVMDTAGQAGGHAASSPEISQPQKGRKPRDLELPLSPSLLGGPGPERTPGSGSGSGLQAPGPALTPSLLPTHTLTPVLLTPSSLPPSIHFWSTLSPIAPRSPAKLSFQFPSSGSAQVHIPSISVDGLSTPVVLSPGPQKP
The note with it: protein: recombinant; tags: N-terminal GST; dsDNA, one strand shown. The method in brief: as §1

The next assay addresses T3, GABPA (Homo sapiens, UniProt Q06546 1-454).
T3 sequence: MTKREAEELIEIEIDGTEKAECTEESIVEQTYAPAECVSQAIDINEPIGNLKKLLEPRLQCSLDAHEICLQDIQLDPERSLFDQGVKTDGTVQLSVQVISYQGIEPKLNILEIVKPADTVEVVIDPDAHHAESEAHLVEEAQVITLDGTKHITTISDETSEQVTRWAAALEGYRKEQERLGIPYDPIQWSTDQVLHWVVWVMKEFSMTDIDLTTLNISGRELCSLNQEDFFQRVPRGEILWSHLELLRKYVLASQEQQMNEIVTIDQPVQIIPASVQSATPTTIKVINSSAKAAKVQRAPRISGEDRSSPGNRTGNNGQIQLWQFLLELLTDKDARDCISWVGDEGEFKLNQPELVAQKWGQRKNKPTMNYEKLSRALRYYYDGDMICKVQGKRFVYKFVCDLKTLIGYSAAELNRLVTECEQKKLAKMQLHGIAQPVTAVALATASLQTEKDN
The note with it: protein: recombinant; tags: N-terminal GST; dsDNA, one strand shown. The essentials:
as §1

In a further assay the target is T4, ERG (Homo sapiens, UniProt P11308 1-479).
T4 sequence: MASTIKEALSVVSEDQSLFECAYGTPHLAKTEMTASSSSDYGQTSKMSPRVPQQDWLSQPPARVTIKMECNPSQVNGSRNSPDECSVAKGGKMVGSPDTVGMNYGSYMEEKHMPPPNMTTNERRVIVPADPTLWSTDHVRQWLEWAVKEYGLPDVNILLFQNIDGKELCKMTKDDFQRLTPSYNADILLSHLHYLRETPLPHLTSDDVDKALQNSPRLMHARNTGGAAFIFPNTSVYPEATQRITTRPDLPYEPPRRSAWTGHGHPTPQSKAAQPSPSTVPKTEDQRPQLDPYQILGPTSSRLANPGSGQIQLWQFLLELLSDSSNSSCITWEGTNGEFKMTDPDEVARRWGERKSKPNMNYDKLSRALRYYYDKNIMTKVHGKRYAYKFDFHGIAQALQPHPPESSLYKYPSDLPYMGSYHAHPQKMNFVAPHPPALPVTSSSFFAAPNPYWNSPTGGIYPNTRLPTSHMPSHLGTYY
The note with it: protein: recombinant; tags: N-terminal GST; dsDNA, one strand shown. The method in brief: as §1

In the next assay the target is ELF1 (Homo sapiens, UniProt P32519 1-619). The following applies: protein: recombinant; tags: N-terminal GST; dsDNA, one strand shown. The essentials:
as §1

Another assay deals with T5, EHF (Homo sapiens, UniProt Q9NZC4 1-300).
T5 sequence: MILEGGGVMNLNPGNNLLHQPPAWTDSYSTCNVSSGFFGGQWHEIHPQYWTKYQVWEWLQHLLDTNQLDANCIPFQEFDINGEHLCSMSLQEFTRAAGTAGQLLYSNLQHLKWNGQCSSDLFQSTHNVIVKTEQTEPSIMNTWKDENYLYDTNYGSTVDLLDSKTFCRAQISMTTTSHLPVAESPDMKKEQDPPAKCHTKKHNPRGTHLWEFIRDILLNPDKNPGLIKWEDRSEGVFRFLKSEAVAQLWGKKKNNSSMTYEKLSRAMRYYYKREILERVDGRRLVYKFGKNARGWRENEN
The note with it: protein: recombinant; tags: N-terminal GST; dsDNA, one strand shown. The method in brief: as §1

The target of the next assay is SPI1 (Homo sapiens, UniProt P17947 1-270). The following applies: protein: recombinant; tags: N-terminal GST; dsDNA, one strand shown. The essentials:
as §1

The target in a further assay is SPIB (Homo sapiens, UniProt Q01892 1-262). The following applies: protein: recombinant; tags: N-terminal GST; dsDNA, one strand shown. The essentials: as §1
SPIB, sequence (Q01892 whole entry): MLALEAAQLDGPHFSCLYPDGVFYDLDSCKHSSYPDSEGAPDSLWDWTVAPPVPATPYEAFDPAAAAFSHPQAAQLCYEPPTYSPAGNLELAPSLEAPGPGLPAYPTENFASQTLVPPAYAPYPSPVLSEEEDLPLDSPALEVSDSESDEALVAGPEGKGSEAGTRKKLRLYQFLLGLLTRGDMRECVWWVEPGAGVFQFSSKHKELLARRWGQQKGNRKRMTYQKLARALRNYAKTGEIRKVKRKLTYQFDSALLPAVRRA
Another assay addresses T6, ELK3 (Homo sapiens, UniProt P41970 1-407).
T6 sequence: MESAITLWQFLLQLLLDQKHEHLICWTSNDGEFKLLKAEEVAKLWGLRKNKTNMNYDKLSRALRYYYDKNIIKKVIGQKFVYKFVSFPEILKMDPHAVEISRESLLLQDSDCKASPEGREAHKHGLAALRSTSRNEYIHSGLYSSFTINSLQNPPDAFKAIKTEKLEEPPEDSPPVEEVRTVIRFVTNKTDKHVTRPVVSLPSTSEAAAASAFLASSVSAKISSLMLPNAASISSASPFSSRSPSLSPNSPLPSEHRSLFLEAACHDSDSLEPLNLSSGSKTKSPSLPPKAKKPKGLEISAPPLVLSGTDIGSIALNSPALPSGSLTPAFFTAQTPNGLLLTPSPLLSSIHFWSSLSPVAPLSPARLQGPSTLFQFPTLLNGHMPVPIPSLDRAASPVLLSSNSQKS
The following applies: protein: recombinant; tags: N-terminal GST; dsDNA, one strand shown. The essentials:
as §1

The target of a further assay is T7, FEV (Homo sapiens, UniProt Q99581 1-238).
T7 sequence: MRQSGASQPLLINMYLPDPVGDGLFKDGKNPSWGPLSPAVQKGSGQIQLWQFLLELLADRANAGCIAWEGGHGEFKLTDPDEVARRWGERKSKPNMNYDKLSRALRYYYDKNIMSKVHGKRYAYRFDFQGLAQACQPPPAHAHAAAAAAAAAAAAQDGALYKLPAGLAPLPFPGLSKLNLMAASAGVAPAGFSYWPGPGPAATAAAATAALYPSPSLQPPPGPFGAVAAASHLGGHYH
The note with it: protein: recombinant; tags: N-terminal GST; dsDNA, one strand shown. The essentials:
as §1

In another assay the target is ETV5 (Homo sapiens, UniProt P41161 1-510). The following applies: protein: recombinant; tags: N-terminal GST; dsDNA, one strand shown. The essentials:
as §1

The target in another assay is HSF1 (Homo sapiens, UniProt Q00613 1-529). The following applies: protein: recombinant; tags: N-terminal GST; chain copies: 3; dsDNA, one strand shown. The essentials: as §1
HSF1, sequence (Q00613 whole entry): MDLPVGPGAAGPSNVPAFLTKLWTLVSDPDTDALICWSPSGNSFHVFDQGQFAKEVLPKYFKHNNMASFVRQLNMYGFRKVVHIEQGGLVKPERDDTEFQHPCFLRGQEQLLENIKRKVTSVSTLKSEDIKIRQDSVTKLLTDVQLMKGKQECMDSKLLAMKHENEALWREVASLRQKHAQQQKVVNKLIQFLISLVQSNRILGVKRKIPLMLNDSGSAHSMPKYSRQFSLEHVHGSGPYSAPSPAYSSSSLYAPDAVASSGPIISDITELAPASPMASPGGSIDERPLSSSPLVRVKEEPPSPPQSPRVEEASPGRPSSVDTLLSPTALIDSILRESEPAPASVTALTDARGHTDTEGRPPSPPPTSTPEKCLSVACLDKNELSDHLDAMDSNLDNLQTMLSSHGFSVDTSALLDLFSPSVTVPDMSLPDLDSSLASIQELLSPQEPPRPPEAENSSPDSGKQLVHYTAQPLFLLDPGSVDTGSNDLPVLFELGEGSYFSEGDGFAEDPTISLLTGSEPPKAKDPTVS
The target in the next assay is T8, SPIC (Homo sapiens, UniProt Q8N5J4 1-248).
T8 sequence: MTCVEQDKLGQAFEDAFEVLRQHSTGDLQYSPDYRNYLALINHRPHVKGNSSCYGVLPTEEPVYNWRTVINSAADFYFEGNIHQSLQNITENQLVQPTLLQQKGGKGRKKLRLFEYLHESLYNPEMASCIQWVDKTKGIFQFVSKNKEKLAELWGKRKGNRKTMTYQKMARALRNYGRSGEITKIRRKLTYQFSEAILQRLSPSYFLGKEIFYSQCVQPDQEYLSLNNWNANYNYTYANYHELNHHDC
The note with it: protein: recombinant; tags: N-terminal GST; dsDNA, one strand shown. The method in brief:
as §1

The next assay concerns the target ELF4 (Homo sapiens, UniProt Q99607 1-663). The note with it: protein: recombinant; tags: N-terminal GST; dsDNA, one strand shown. The essentials: as §1
For another assay, the target named is T9, ELK4 (Homo sapiens, UniProt P28324-2 1-405).
T9 sequence: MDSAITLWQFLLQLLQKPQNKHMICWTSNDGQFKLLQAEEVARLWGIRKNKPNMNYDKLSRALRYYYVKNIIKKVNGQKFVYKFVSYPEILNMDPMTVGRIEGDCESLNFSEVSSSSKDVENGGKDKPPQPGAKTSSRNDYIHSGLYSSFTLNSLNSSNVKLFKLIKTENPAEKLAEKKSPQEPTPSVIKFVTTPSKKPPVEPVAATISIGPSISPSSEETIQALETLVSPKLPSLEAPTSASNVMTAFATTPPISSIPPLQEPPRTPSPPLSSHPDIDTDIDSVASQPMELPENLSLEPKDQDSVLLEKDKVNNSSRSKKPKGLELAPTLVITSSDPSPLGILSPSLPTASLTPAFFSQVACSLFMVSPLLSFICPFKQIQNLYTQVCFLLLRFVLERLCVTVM
The following applies: protein: recombinant; tags: N-terminal GST; dsDNA, one strand shown. The essentials:
as §1

The target in a further assay is T10, ETV2 (Homo sapiens, UniProt O00321 1-342).
T10 sequence: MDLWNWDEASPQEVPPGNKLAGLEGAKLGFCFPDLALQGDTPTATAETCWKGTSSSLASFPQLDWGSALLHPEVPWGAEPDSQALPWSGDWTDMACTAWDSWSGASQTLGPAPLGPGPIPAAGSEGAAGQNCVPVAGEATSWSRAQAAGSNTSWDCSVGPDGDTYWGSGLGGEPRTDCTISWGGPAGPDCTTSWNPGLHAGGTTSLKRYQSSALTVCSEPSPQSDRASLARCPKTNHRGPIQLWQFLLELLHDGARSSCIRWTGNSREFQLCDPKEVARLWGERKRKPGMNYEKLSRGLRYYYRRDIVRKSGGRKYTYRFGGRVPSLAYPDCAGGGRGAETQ
The following applies: protein: recombinant; tags: N-terminal GST; dsDNA, one strand shown. The essentials:
as §1

Another assay deals with CRX (Homo sapiens, UniProt O43186 1-299). The note with it: protein: recombinant; tags: N-terminal GST; dsDNA, one strand shown. The method in brief:
as §1

A further assay deals with ETV1 (Homo sapiens, UniProt P50549 1-477). The note with it: protein: recombinant; tags: N-terminal GST; dsDNA, one strand shown. The essentials:
as §1

ELF4, sequence (Q99607 whole entry): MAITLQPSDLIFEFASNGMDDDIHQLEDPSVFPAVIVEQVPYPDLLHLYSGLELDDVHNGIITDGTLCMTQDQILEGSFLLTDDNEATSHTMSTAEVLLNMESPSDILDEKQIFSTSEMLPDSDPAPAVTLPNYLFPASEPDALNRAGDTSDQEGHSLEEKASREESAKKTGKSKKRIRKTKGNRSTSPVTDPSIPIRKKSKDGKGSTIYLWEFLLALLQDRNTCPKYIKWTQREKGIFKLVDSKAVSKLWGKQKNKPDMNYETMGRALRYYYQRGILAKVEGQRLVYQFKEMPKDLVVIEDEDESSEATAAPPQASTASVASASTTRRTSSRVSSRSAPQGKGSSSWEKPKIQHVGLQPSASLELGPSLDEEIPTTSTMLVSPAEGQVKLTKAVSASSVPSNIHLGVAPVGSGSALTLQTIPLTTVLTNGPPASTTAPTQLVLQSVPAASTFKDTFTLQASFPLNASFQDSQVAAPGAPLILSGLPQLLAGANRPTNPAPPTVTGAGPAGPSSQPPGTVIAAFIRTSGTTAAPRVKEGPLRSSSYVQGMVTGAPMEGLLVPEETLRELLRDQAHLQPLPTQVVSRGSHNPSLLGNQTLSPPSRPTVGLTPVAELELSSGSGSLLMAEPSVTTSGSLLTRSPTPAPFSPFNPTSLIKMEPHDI
ETV1, sequence (P50549 whole entry): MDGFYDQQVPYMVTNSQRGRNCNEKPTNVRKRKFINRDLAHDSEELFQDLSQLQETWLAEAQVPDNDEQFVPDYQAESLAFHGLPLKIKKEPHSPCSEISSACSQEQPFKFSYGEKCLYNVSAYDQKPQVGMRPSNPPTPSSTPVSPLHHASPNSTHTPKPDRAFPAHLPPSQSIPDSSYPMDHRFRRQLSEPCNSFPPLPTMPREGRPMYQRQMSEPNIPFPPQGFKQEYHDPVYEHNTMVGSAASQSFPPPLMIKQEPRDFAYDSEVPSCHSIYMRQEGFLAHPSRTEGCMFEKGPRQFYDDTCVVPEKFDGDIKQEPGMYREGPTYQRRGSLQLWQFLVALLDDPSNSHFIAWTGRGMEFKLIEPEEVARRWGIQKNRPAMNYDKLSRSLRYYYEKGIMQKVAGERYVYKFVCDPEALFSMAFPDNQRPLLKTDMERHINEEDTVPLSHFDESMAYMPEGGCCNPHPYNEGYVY
ETV5, sequence (P41161 whole entry): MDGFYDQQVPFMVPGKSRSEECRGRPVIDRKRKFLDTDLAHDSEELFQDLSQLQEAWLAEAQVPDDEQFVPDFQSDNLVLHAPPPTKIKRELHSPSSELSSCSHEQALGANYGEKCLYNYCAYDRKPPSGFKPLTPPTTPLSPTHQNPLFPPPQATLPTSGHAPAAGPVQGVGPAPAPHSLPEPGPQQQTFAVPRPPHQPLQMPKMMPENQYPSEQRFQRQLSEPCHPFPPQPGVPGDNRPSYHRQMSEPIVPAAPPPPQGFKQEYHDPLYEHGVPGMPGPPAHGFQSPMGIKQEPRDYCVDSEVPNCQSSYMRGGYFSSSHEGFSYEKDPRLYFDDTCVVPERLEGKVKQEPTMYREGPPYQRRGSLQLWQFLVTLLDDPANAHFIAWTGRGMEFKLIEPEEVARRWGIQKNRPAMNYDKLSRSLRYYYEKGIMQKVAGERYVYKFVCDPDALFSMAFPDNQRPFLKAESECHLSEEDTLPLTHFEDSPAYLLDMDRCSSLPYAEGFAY
CRX, sequence (O43186 whole entry): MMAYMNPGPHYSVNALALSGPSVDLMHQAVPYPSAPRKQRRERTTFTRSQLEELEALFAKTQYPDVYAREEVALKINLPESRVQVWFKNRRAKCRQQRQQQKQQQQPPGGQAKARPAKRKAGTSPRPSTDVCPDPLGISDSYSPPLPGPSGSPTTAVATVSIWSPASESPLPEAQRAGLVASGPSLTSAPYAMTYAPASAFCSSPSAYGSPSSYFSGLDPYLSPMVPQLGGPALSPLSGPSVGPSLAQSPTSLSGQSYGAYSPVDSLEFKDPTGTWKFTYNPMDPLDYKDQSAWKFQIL
ELF1, sequence (P32519 whole entry): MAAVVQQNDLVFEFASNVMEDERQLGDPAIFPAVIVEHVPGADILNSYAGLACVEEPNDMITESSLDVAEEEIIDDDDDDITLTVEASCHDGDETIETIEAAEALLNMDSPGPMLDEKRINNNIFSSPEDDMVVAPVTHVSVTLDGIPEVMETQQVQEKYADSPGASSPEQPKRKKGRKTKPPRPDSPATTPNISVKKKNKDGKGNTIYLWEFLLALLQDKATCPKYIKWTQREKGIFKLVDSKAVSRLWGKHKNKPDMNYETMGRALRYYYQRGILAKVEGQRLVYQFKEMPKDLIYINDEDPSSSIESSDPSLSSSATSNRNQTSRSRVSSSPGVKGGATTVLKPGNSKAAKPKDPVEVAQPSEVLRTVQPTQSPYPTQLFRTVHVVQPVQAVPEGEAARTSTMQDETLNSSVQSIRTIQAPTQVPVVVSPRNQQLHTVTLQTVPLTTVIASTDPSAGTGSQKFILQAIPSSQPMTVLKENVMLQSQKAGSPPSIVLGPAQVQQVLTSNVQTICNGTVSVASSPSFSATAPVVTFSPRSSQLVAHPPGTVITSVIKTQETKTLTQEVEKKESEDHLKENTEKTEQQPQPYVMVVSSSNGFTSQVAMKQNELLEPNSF

Consider TTAGAA, for which the binding signal with FLI1 was 1 fold enrichment (6-mer frequency, TF over GST control); with ELK1 it was 1.02 fold enrichment (6-mer frequency, TF over GST control); with GABPA, 1.01 fold enrichment (6-mer frequency, TF over GST control); with ERG, 1.05 fold enrichment (6-mer frequency, TF over GST control); in the assay with ELF1, 1.14 fold enrichment (6-mer frequency, TF over GST control); in the assay with EHF, 1.14 fold enrichment (6-mer frequency, TF over GST control). In addition, the binding signal in the assay with SPI1 is 1.13 fold enrichment (6-mer frequency, TF over GST control); with SPIB it was 1.03 fold enrichment (6-mer frequency, TF over GST control); with ELK3, 1.06 fold enrichment (6-mer frequency, TF over GST control); in the assay with FEV, 1.02 fold enrichment (6-mer frequency, TF over GST control); with ETV5, 1.01 fold enrichment (6-mer frequency, TF over GST control); with HSF1, 1.93 fold enrichment (6-mer frequency, TF over GST control). The binding signal with SPIC was 1.25 fold enrichment (6-mer frequency, TF over GST control); with ELF4, 1.04 fold enrichment (6-mer frequency, TF over GST control); with ELK4, 1.1 fold enrichment (6-mer frequency, TF over GST control); with ETV2 it was 1.13 fold enrichment (6-mer frequency, TF over GST control); with CRX, 2.08 fold enrichment (6-mer frequency, TF over GST control); with ETV1, 1.11 fold enrichment (6-mer frequency, TF over GST control).
